# Laboratory results taken from PubChem BioAssay (NCATS).
# Records with an inconclusive call do not appear. Where a call stands in place of a potency, no number is given. The source made the active and inactive calls. The call rests on the fitted dose curve; in most records, active means well fitted curve in the direction sought with a large enough effect; inconclusive means small, poorly fitted or top-dose-only effect, or another doubt; inactive means no such curve, though single readings can be large; an effect the other way counts as inactive or inconclusive.
# Experiments:
# [1] = target: Metallo-beta-lactamase type 2 (Klebsiella pneumoniae) (UniProt C7C422); test: qHTS to identify inhibitors of the New Delhi Metallo-beta-lactamase (NDM): assay validation screen against the NCATS LOPAC Collection (AID 1794843);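 further: nitrocefin turnover by NDM-1 measured as 485 nm absorbance at plateau; series mostly up to about 38 µM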
# Outline: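 NDM-1 at 2 nM final in 50 mM HEPES pH 7.0 with 1 uM ZnSO4 and 0.01% Tween20 was preincubated with library compounds in DMSO. Nitrocefin (50 uM stock) was then added, and absorbance at 485 nm was read at the kinetic plateau.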
# [2] = target: Glutathione peroxidase 1 (Homo sapiens) (UniProt P07203); test: Primary qHTS Assay for Inhibitors of Recombinant Selenoprotein Glutathione Peroxidase 1 (GPX1) (AID 1845191); further: nearly all actives have a fitted effect of over 65% in size
# Outline: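 Recombinant GPX1 (10 nM final) was preincubated with compound for 30 min at room temperature, then reacted with 1 mM GSH, 0.5 mM CHP, 0.5 mM NADPH and 100 nM glutathione reductase; NADPH fluorescence (340/450 nm) was read at 0 and 15 min.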
# [3] = target: Phospholipid hydroperoxide glutathione peroxidase GPX4 (Homo sapiens) (UniProt P36969); test: Primary qHTS Assay for Inhibitors of Recombinant Selenoprotein Glutathione Peroxidase 4 (GPX4) (AID 1845192); further: nearly all actives have a fitted effect of over 65% in size
# Outline: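 GR-coupled readout: 100 nM GR, 1 mM GSH, 0.5 mM NADPH; NADPH fluorescence (ex 340/em 450 nm) read at t=0 and after 15 min RT. GPX4 200 nM, preincubated 30 min with compound; substrate 0.5 mM CHP.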
# [4] = Quantitative High-Throughput drug screen in 47 multiple myeloma cell lines against the NCATS MIPE library collection: EJM_DSMZ cell viability assay (AID 1918926; further: nearly all actives have a fitted effect of over 30% in size; further: potency means the concentration at half of the fitted maximal effect)
# Outline: (§1)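 Steps: seed 500 cells per well; pin-transfer MIPE 4.0 library; incubate 48 h at 37C, 5% CO2, humidified; add CellTiter-Glo, 5 min room temperature; read luminescence.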
# [5] = Quantitative High-Throughput drug screen in 47 multiple myeloma cell lines against the NCATS MIPE library collection: ARP1_JJKsccF8 cell viability assay (AID 1918928; further: nearly all actives have a fitted effect of over 40% in size; further: potency means the concentration at half of the fitted maximal effect)
# Outline: (§2)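 Myeloma cells, 500 per well, were exposed to MIPE 4.0 drugs by pin transfer for 48 h at 37 °C, 5% CO2. Viability was read as ATP luminescence with CellTiter-Glo, normalised to DMSO-only (100%) and medium-only (0%) wells.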
# [6] = Quantitative High-Throughput drug screen in 47 multiple myeloma cell lines against the NCATS MIPE library collection: Karpas620_DSMZ cell viability assay (AID 1918959); further: nearly all actives have a fitted effect of over 30% in size; further: potency means the concentration at half of the fitted maximal effect
# Outline: (§3)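 Viability readout: CellTiter-Glo luminescence following 5 min room-temperature incubation with reagent. Prior exposure: 48 h, 37C, humidified 5% CO2, 500 cells per well.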
# [7] = Quantitative High-Throughput drug screen in 47 multiple myeloma cell lines against the NCATS MIPE library collection: JIM1_ECACC cell viability assay (AID 1918964; further: potency means the concentration at half of the fitted maximal effect)
# Outline: as §1
# [8] = Quantitative High-Throughput drug screen in 47 multiple myeloma cell lines against the NCATS MIPE library collection: FR4_PLB cell viability assay (AID 1918924; further: nearly all actives have a fitted effect of over 35% in size; further: potency means the concentration at half of the fitted maximal effect)
# Outline: as §3
# [9] = Quantitative High-Throughput drug screen in 47 multiple myeloma cell lines against the NCATS MIPE library collection: AMO1_DSMZ cell viability assay (AID 1918927; further: nearly all actives have a fitted effect of over 30% in size; further: potency means the concentration at half of the fitted maximal effect)
# Outline: as §1
# [10] = Quantitative High-Throughput drug screen in 47 multiple myeloma cell lines against the NCATS MIPE library collection: ARD_JJKsccE7 cell viability assay (AID 1918929; further: potency means the concentration at half of the fitted maximal effect)
# Outline: as §1
# [11] = Quantitative High-Throughput drug screen in 47 multiple myeloma cell lines against the NCATS MIPE library collection: KMM1_JCRB cell viability assay (AID 1918960); further: nearly all actives have a fitted effect of over 30% in size; further: potency means the concentration at half of the fitted maximal effect
# Outline: as §2
# [12] = Quantitative High-Throughput drug screen in 47 multiple myeloma cell lines against the NCATS MIPE library collection: KHM11_PLB cell viability assay (AID 1918962); further: nearly all actives have a fitted effect of over 35% in size; further: potency means the concentration at half of the fitted maximal effect
# Outline: as §3
# [13] = Quantitative High-Throughput drug screen in 47 multiple myeloma cell lines against the NCATS MIPE library collection: JIM3_ECACC cell viability assay (AID 1918963; further: nearly all actives have a fitted effect of over 35% in size; further: potency means the concentration at half of the fitted maximal effect)
# Outline: as §3
# [14] = Quantitative High-Throughput drug screen in 47 multiple myeloma cell lines against the NCATS MIPE library collection: JJN3_DSMZ cell viability assay (AID 1918966; further: nearly all actives have a fitted effect of over 50% in size; further: potency means the concentration at half of the fitted maximal effect)
# Outline: as §1
# [15] = Quantitative High-Throughput drug screen in 47 multiple myeloma cell lines against the NCATS MIPE library collection: Delta47_JCRB cell viability assay (AID 1918925; further: nearly all actives have a fitted effect of over 45% in size; further: potency means the concentration at half of the fitted maximal effect)
# Outline: as §1
# [16] = Quantitative High-Throughput drug screen in 47 multiple myeloma cell lines against the NCATS MIPE library collection: INA6_PLB cell viability assay (AID 1918965; further: nearly all actives have a fitted effect of over 55% in size; further: potency means the concentration at half of the fitted maximal effect)
# Outline: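 Approved and investigational drugs from MIPE 4.0 were added by pin tool to 500 cells per well. After 48 hours at 37C, ATP-based CellTiter-Glo luminescence indicated remaining viability.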
# [17] = target: Luciferin 4-monooxygenase (Photinus pyralis) (UniProt P08659); test: Primary firefly luciferase (FLuc) qHTS assay for identification of artifact compounds. (AID 1845220); further: nearly all actives have a fitted effect of over 60% in size
# Outline: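 Reaction readout was CCD-imaged luminescence, taken 5 min after adding 10 nM purified firefly enzyme to compound-treated wells holding 10 uM luciferin and ATP in pH 7.6 buffer.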
# [18] = test system: Nanoluciferase (engineered Oplophorus gracilirostris luciferase); test: Primary Nanoluciferase (NLuc) qHTS assay for identification of artifact compounds. (AID 1845222);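 further: NLuc secreted into diluted conditioned medium of S16 cells; series mostly up to about 54 µM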
# Outline: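 Concentration-response data were obtained by luminescence after 5 min with Nano-Glo substrate at 1:100. The enzyme was diluted S16 NLuc-expressing cell medium, preincubated with compound for 15 min at RT. Curves were fitted with a 4-parameter Hill model.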
# [19] = Primary redox qHTS assay for identification of artifact compounds. (AID 1845223)
# Outline: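 Amplex Red (25 uM) and HRP (250 mU/mL) in HBSS, with compounds for 15 min, then 250 uM DTT for 30 min, room temperature, dark. Fluorescence 525/598 nm read; normalized to DMSO and 10 uM DA3003; Hill fit.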
# Sequence of Metallo-beta-lactamase type 2 (Klebsiella pneumoniae) (C7C422 whole entry, looked up): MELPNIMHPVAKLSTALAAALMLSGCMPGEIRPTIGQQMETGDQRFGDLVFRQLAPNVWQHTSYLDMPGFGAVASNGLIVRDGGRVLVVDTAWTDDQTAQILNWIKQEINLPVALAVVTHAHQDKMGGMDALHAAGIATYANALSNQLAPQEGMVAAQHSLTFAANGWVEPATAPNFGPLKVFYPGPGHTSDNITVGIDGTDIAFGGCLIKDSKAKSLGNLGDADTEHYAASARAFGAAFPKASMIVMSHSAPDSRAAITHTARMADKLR
# Sequence of Glutathione peroxidase 1 (Homo sapiens) (P07203 whole entry, looked up): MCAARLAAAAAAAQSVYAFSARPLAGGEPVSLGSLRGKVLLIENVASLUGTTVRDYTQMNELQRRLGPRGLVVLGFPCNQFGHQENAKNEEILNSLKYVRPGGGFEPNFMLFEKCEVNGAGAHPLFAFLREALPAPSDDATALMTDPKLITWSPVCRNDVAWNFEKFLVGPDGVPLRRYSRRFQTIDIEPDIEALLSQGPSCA
# Sequence of Phospholipid hydroperoxide glutathione peroxidase GPX4 (Homo sapiens) (P36969 whole entry, looked up): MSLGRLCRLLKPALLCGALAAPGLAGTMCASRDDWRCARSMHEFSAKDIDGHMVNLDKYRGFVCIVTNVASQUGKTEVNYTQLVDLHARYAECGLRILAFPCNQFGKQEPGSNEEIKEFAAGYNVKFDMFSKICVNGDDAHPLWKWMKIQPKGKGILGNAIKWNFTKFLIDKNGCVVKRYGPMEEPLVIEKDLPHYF
Structure (SMILES),outcome [1],Potency [2],Potency [3],Potency [4],Potency [5],Potency [6],Potency [7],Potency [8],Potency [9],Potency [10],Potency [11],Potency [12],Potency [13],Potency [14],Potency [15],Potency [16],Potency [17],outcome [18],outcome [19]
O=C1NC(=O)C(c2ccccc2[N+](=O)[O-])=C1Nc1ccc(O)c(Cl)c1,inactive,inactive,inactive,inactive,inactive,inactive,inactive,–,–,–,–,–,–,–,–,–,–,–,–
CNC[C@H](O)c1ccc(O)c(O)c1,inactive,inactive,inactive,–,15.2 µM (active),inactive,–,9.59 µM (active),inactive,inactive,inactive,inactive,38.2 µM (active),13.6 µM (active),–,–,–,–,–
C[C@H](Cc1ccc(O)c(O)c1)[C@@H](C)Cc1ccc(O)c(O)c1,inactive,–,inactive,–,20.9 µM (active),–,inactive,2.09 µM (active),7.43 µM (active),–,–,–,–,14.8 µM (active),16.6 µM (active),9.35 µM (active),–,–,–
O=c1cc(N2CCOCC2)oc2c(-c3ccccc3)cccc12,inactive,inactive,inactive,–,18.7 µM (active),–,–,16.6 µM (active),inactive,inactive,inactive,–,–,16.6 µM (active),1.48 µM (active),–,–,–,–
O=C1c2c(O)cc(O)cc2OC(c2ccc(O)c(O)c2)C1O (centres undefined),inactive,inactive,inactive,inactive,inactive,inactive,inactive,inactive,inactive,–,inactive,–,inactive,–,inactive,inactive,–,–,–
C[C@@H](N)C1CCC(C(=O)Nc2ccncc2)CC1 (some centres undefined),inactive,–,inactive,inactive,inactive,inactive,–,–,inactive,–,inactive,–,–,inactive,–,18.7 µM (active),–,–,–
CN(C)C(=O)[C@H](O)[C@H](Cc1ccccc1)NC(=O)c1cc2cc(Cl)ccc2[nH]1,inactive,inactive,inactive,–,16.6 µM (active),–,–,–,6.62 µM (active),16.6 µM (active),–,inactive,–,1.66 µM (active),4.18 µM (active),0.833 µM (active),inactive,inactive,inactive
O=C(CCc1ccc(O)cc1)c1c(O)cc(O)cc1O,inactive,inactive,inactive,–,1.32 µM (active),1.32 µM (active),–,–,0.59 µM (active),0.372 µM (active),–,0.059 µM (active),–,–,0.118 µM (active),0.418 µM (active),–,–,–
CC(=O)NC[C@H]1CN(c2ccc(N3CCOCC3)c(F)c2)C(=O)O1,inactive,inactive,inactive,inactive,18.7 µM (active),–,–,inactive,inactive,inactive,inactive,–,inactive,–,–,inactive,inactive,inactive,inactive
C[C@@H](c1ncncc1F)[C@](O)(Cn1cncn1)c1ccc(F)cc1F,inactive,inactive,inactive,inactive,inactive,–,inactive,inactive,inactive,inactive,inactive,–,inactive,–,inactive,inactive,–,–,–
CC1(C)C(=O)N(CCN2CCC(C(=O)c3ccc(F)cc3)CC2)c2ccccc21,inactive,inactive,inactive,inactive,20.9 µM (active),3.72 µM (active),–,inactive,6.62 µM (active),9.35 µM (active),8.33 µM (active),2.09 µM (active),–,–,16.6 µM (active),1.66 µM (active),–,–,–
NCCCCNCCCN,inactive,inactive,inactive,23.5 µM (active),16.6 µM (active),18.7 µM (active),–,–,inactive,inactive,–,–,18.7 µM (active),2.96 µM (active),23.5 µM (active),11.8 µM (active),–,–,–
Oc1ccc(-c2nc(-c3ccc(F)cc3)c(-c3ccncc3)[nH]2)cc1,inactive,inactive,inactive,–,–,inactive,–,–,inactive,inactive,inactive,–,14.8 µM (active),9.35 µM (active),5.9 µM (active),14.8 µM (active),–,–,–
CC1(C)NC(=O)N(c2ccc([N+](=O)[O-])c(C(F)(F)F)c2)C1=O,inactive,inactive,inactive,–,–,inactive,0.235 µM (active),–,inactive,inactive,inactive,inactive,–,–,–,3.32 µM (active),–,–,–
Clc1ccc2c(N3CCN(CCCN4CCN(c5ccnc6cc(Cl)ccc56)CC4)CC3)ccnc2c1,inactive,–,inactive,–,–,inactive,–,inactive,inactive,inactive,inactive,–,inactive,inactive,–,inactive,–,–,–
Oc1ccc2ccccc2c1SSc1c(O)ccc2ccccc12,inactive,inactive,inactive,–,23.5 µM (active),–,14.8 µM (active),20.9 µM (active),20.9 µM (active),16.6 µM (active),23.5 µM (active),20.9 µM (active),18.7 µM (active),7.43 µM (active),16.6 µM (active),5.9 µM (active),–,–,–
CCOC(=O)C(C)Oc1cccc2c(=O)n(CC(=O)Nc3ccc4c(c3)OCCO4)ccc12 (centres undefined),inactive,inactive,inactive,inactive,–,–,inactive,–,16.6 µM (active),inactive,13.2 µM (active),inactive,–,–,–,inactive,–,–,–
Nc1nc(OCc2ccccc2)c2[nH]cnc2n1,inactive,inactive,inactive,inactive,20.9 µM (active),–,–,inactive,–,–,–,inactive,13.2 µM (active),–,–,18.7 µM (active),–,–,–
